Source: PubChem BioAssay AID1224903 (Bradner/Qi Labs at DFCI, 2016)
The campaign covered roughly 66,000 compounds. About 720 (1.1%) were called active. Rule as the data show it: active = normalised signal below about 0.5; inactive = the rest, inconclusive results apart. Only a selection was taken, and actives are over-represented in it overall.

Each compound was assayed against Chromobox protein homolog 7 (Homo sapiens) (UniProt O95931) (assay: CBX7 chromodomain binding inhibitors, primary screen, biochemical, AlphaScreen (AID 1224903)). Settings: AlphaScreen His6-CBX7 / biotin-H3K27me3 peptide binding, stronger effect = lower value; z-score: measured here: z-score of CBX7 signal.
Chromobox protein homolog 7 (Homo sapiens), sequence (O95931 whole entry, looked up): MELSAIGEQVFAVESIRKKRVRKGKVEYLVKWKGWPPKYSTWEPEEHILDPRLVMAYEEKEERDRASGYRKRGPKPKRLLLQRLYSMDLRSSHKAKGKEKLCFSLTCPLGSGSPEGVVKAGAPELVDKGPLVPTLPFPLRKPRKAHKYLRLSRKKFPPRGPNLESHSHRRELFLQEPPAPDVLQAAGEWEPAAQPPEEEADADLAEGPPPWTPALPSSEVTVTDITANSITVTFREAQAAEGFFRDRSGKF

SMILES | normalised signal (fraction of DMSO) | z-score
CCCNC(=O)c1nn2c(C(F)(F)F)cc(-c3ccco3)nc2c1Br | 1.09 (inactive) | 2.47
Cc1cccc(C)c1Nc1c(-c2ccccn2)nc2sccn12 | 0.5 (active) | -5.94
Cc1cc(N2CCCCC2)nc2ccc(NC(=O)CCC(=O)N3CCN(c4ccc(F)cc4)CC3)cc12 | 1.05 (inactive) | 0.868
CCN(CCCNC(=O)c1c[nH]c2ccc(S(=O)(=O)N(CC)CC)cc2c1=O)c1cccc(C)c1 | 0.423 (active) | -6.22
Cc1cccc(N(C)C(=O)C(NS(=O)(=O)c2ccc3c(c2)CCC(=O)N3)c2ccccc2)c1 (stereo not drawn) | 1.06 (inactive) | 0.379
COc1ccc2c(c1OC)C(=O)N(c1ccc(O)cc1)C2 | 0.99 (inactive) | -0.11
CCCN1CCN(CCCNC(=O)CN2C(=O)COc3ccccc32)CC1 | 1.01 (inactive) | 0.274
O=C(CSCc1cnn(-c2ccccc2)c1-n1cccc1)NC1CC1 | 0.986 (inactive) | -0.615
COc1ccccc1NC(=O)Cn1ccc2ccccc2c1=O | 0.981 (inactive) | -0.168
CC1(C)C=c2c(nnc3ncnn23)=C(O)C1 | 0.00873 (active) | -15.7
Cc1ccc(NC(=O)c2cc(C)nn2-c2ccccc2)c(C)c1 | 1.04 (inactive) | 1.18
Cc1ccc(C2CC(c3ccc(C)cc3)n3ncnc3N2)cc1 (stereo not drawn) | 1.02 (inactive) | 0.839
Cc1ccc(-c2nc3ncccc3o2)cc1NC(=O)c1ccc(Br)cc1 | 0.923 (inactive) | -0.643
Cn1cc(CC(=O)N2CCN(c3ccccn3)CC2)c2ccccc21 | 0.973 (inactive) | -0.31
CC1CCN(c2nc3ccc(C(=O)NCCCN4C(C)CCCC4C)cc3s2)CC1 (stereo not drawn) | 1.41 (inactive) | 3.88
CCCn1cnc2cc(NCc3cc(OC)ccc3OC)ccc21 | 0.919 (inactive) | -2.03
COc1ccc(Cl)cc1NC(=O)C1c2cc(OC)c(OC)cc2C(=O)N(C)C1c1ccccc1F (stereo not drawn) | 1.06 (inactive) | 1.16
COc1ccc(NC2CC(=O)N(Cc3ccccc3)C2=O)cc1 (stereo not drawn) | 1.18 (inactive) | 0.412
CCCCN(CC)S(=O)(=O)c1ccc(C(=O)Nc2nnc(-c3ccc(Cl)s3)o2)cc1 | 1.03 (inactive) | 0.687
Cc1cc(N2CCCCC2)nc2ccc(NC(=O)c3cnccn3)cc12 | 0.882 (inactive) | -2.15
O=C(Nc1ccc(-c2nc3ccccc3o2)c(O)c1)c1ncn[nH]1 | 0.308 (active) | -19.7
CCOC(=O)c1ccc(NC(=O)c2c(NCc3cccs3)sc3c2CCCC3)cc1 | 0.674 (inactive) | -4.57

SMILES | normalised signal (fraction of DMSO) | z-score
COc1ccc(-c2noc(N(C)CC(=O)N3CCN(C)CC3)n2)cc1 | 1.02 (inactive) | 0.593
CCCN1C(=O)C(O)(CC(=O)c2ccc(CC)cc2)c2cc(Br)ccc21 (stereo not drawn) | 0.0492 (active) | -1.07
COCCCNC(=O)c1c[nH]c2ccc(S(=O)(=O)N(C)c3cccc(C)c3)cc2c1=O | 1.02 (inactive) | 0.264
COCCNC(=O)c1ccc2c(c1)N=C(C)c1cc(Br)ccc1S2 | 0.995 (inactive) | -0.23
COc1ccc(-c2nnc(NC(=O)c3ccc(S(=O)(=O)N4CC(C)OC(C)C4)cc3)o2)c(OC)c1 (stereo not drawn) | 0.629 (inactive) | -8.38
O=C1C2C3C=CC(C4CC34)C2C(=O)N1Cc1cccnc1 (stereo not drawn) | 0.934 (inactive) | -1.18
Cc1cccc(N2CCN(C(=O)C3CCC(Cn4c(=O)[nH]c5ccsc5c4=O)CC3)CC2C)c1 (stereo not drawn) | 1.11 (inactive) | 0.523
COc1ccccc1NC(=O)c1c(NCc2cccs2)sc2c1CCCC2 | 0.467 (active) | -7.46
Cc1cc(Br)ccc1NC(=O)CNC(=O)Cn1c(C)cc2ccccc2c1=O | 1.18 (inactive) | 1.84
CCC(CO)NCC(O)COCc1ccc(Cl)cc1 (stereo not drawn) | 1.05 (inactive) | 0.823
Fc1cnc(Nc2ccc(Cl)cc2)nc1Nc1ccc(Cl)cc1 | 1.05 (inactive) | 0.523
CCC1CCCCN1S(=O)(=O)c1ccc(C(=O)Nc2nnc(COC)o2)cc1 (stereo not drawn) | 0.727 (inactive) | -7.33
CCOc1ccc(-n2ccnc2SCC(=O)Nc2ccccc2F)cc1 | 0.617 (inactive) | -0.508
CC(C)NC(=O)c1ccc2nc(-c3ccccc3)c(-c3ccccc3)nc2c1 | 1.07 (inactive) | 0.662
CCOC(=O)CNC(=O)c1cc2c(n(-c3ccc(C)cc3)c1=O)CCCC2=O | 1.19 (inactive) | 0.796
Cc1ccc(Cn2c(=O)cc(C(=O)NC3CC3)c3ccccc32)cc1 | 0.912 (inactive) | -0.873
COc1ccc(CCNC(=O)CSc2nnc(CNC(=O)c3cccs3)o2)cc1OC | 0.975 (inactive) | -0.715
Cc1ccc(NC(=O)CCc2nnc3ccc(NCc4ccccc4Cl)nn23)cc1 | 0.916 (inactive) | -2.3
Cc1ccc(Nc2c(-c3ccc(Cl)cc3)nc3sccn23)c(C)c1 | 0.736 (inactive) | -5.27
CC1(C)CC(=O)c2cc(OCC(=O)NCCCN3CCCC3)ccc2O1 | 0.509 (inactive) | -9.7
Cc1ccc(-c2nc(Nc3ccccc3)sc2C)cc1 | 0.99 (inactive) | -0.257
Cc1ccc(C(C)C)c(OCc2nnc(NC(=O)c3ccc(Br)cc3)s2)c1 | 1.06 (inactive) | 0.262
